# Most compounds without a hit are left out; they make up all but 3.8% or so of the library.
# HSF1 activator: increases HSF-1 driven luciferase reporter signal; NIH3T3-HGL HSF-1 luciferase reporter, MG132, 8 h; 100% = twice DMSO control signal; AID 504408; activation, % at 9 µM; 300,000 tested, 1.7% active;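 active means mean replicate activation of at least 50% with a set share of replicates each reaching 50%; inconclusive means only one of those two conditions met; inactive means mean below 50% and too few replicates reaching it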
# MITF act: MITF TRPM1 promoter activation in melanoma cells; SK-MEL-5 TRPM1-promoter luciferase, 24 h; % of positive control, neutral wells = 0; activation, % at 12.5 µM; 300,000 tested, 0.75% active; AID 588334;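 active means mean activation of at least 80% with every replicate also reaching 80%; inconclusive means mean reaches 80% but some replicate falls short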
# Wnt bcat act: Wnt/beta-catenin pathway activation | Wnt/beta-catenin reporter cell assay, activator, plate reader | activation, % at 9.35 µM | 300,000 tested, 1.2% active | AID 743398; in the data active means activation above about 30%, passing the limit was not always enough; inconclusive means no clear call, values can overlap the other calls
# HSF1 inhib: HSF1 inhibition | NIH3T3-HGL HSE-luciferase, MG132-induced, luminescence 8 h; active compounds read low | activity change, negative = inhibition, % at 7.5 µM (by protocol) | 300,000 tested, 0.77% active | AID 2098;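 active means more than half of replicate wells show activity change below -50%, luminescence cut by over half; inconclusive means some wells, but at most half, below -50%; inactive means no replicate well below -50%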;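 further: luciferase reports HSF-1 transcriptional activity via heat shock element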
# esBAF inh: blocks esBAF chromatin remodeling in mouse ES cells | Bmi1-luciferase knock-in reporter, 24 h; 100% = twice the neutral-well signal | reporter increase, % at 12.5 µM | 350,000 tested, 2% active | AID 602393; in the data active means activation above about 40%; inconclusive means no clear call, values can overlap the other calls;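 further: a rise in the Bmi1 reporter signal indicates esBAF inhibition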
# Hits are given with their value; i = inactive; ? = inconclusive; nt = not tested or not shown.
SMILES,HSF1 activator,MITF act,Wnt bcat act,HSF1 inhib,esBAF inh
O=C(Nc1ccccc1)C(c1ccccc1)c1ccccc1,i,i,i,i,i
CCN(CC)C(=O)c1ccc(COc2ccccc2Br)o1,i,i,nt,i,73
COc1cccc(OCc2cc(C(=O)N(C)Cc3nc(C)cs3)no2)c1,i,i,i,i,77.8
Cn1cccc1C(=O)C(=O)Nc1ccc(Cl)cc1,i,nt,i,i,i
COc1cccc(CSc2nnc(C(F)(F)F)n2Cc2ccc(F)cc2)c1,87.5,i,i,i,nt
Cc1cccc(OCC(=O)Nc2cccc(O)c2)c1,i,nt,33.8,i,i
Brc1ccc(-c2nc(-c3ccccc3)no2)o1,i,i,49.7,i,i
Cc1ccc2oc(-c3cccc(N)c3)nc2c1,70,i,i,i,i
O=C(Nc1nnc(S(=O)(=O)N2CCCC2)s1)c1ccccc1Cl,i,i,i,i,i
C[C@@H]1CN([C@H](C)CO)C(=O)c2cccc(NS(=O)(=O)c3ccc(F)cc3)c2O[C@@H]1CN(C)S(=O)(=O)c1cccs1,nt,nt,nt,nt,i
CCCN(CCC)c1nc(N)c(C#N)c(CC#N)c1C#N,115,i,nt,i,nt
O=C(NC(=S)Nc1ccccc1O)c1ccc(Cl)cc1Cl,76,i,i,i,i
N#C[C@H]1[C@H](c2ccccc2)[C@H](CO)N1S(=O)(=O)c1ccc(F)cc1,nt,nt,nt,nt,i
Cc1ccc2nc(NC(=O)c3ccc(Cl)s3)sc2c1,i,i,?,i,i
Cc1nn(-c2ccccc2)c(N)c1N=Nc1ccc2ccccc2c1,78,i,i,i,?
C[C@@H](NC(=O)C[C@H]1CC[C@@H](NC(=O)C2CCOCC2)[C@@H](CO)O1)c1ccccc1,nt,nt,nt,nt,i
CC1CCCCN1S(=O)(=O)c1ccc(C(=O)Nc2sccc2C(N)=O)cc1 (stereo unspecified),i,i,i,i,83
O=Cc1c(OCc2ccccc2)ccc2ccccc12,i,i,i,i,100
Cc1cccc(-n2ncc3c(NCCCn4ccnc4)ncnc32)c1,i,nt,i,i,49
C[C@H]1CN([C@@H](C)CO)C(=O)c2cc(C#Cc3ccccc3F)cnc2O[C@@H]1CN(C)C(=O)C1CCCCC1,nt,nt,nt,nt,i
CN1C(=O)c2cc(NC(=O)C3CCCCC3)ccc2OC[C@H]2O[C@H](CC(=O)NCc3ccccc3F)CC[C@H]21,nt,nt,nt,nt,i
COc1ccc(CCC(=O)Nc2nc3ccccc3[nH]2)cc1,i,i,nt,i,46
S=C(N/N=C/c1ccc(Br)cc1)N1CCCCC1,55,nt,i,i,50
C[C@@H]1CN([C@@H](C)CO)C(=O)c2cc(NS(=O)(=O)c3ccc(F)cc3)ccc2O[C@@H](C)CCCCO[C@H]1CN(C)C(=O)Nc1ccccc1,nt,nt,nt,nt,i
C[C@@H]1CN([C@H](C)CO)C(=O)c2cccc(NC(=O)Nc3ccc(C(F)(F)F)cc3)c2O[C@H]1CN(C)C(=O)Nc1ccc2c(c1)OCO2,nt,nt,nt,nt,i
SMILES,HSF1 activator,MITF act,Wnt bcat act,HSF1 inhib,esBAF inh
COc1ccc(-c2cnn3c(N)c(S(=O)(=O)C(C)(C)C)cnc23)cc1,i,i,i,i,i
COC(=O)[C@@H]1[C@@H](CO)[C@@H]2Cn3c(ccc(-c4cccc(C(=O)N(C)C)c4)c3=O)[C@@H]2N1C,nt,nt,nt,nt,i
C[C@@H]1CCCCO[C@H](CN(C)C)[C@@H](C)CN([C@@H](C)CO)C(=O)c2cc(NC(=O)CCC(F)(F)F)ccc2O1,nt,nt,nt,nt,i
CC(C)c1ccc(C(=O)NC2=NCCS2)cc1,nt,i,44.5,nt,i
O=C(C[n+]1ccc(Cc2ccccc2)cc1)Nc1ccc([N+](=O)[O-])cc1Cl,i,i,i,i,nt
C[C@@H]1CN([C@@H](C)CO)C(=O)c2cc(-c3cccc(C(=O)N(C)C)c3)cnc2O[C@H]1CN(C)C,nt,nt,nt,nt,i
CCc1ccc(NC(=O)c2cc(-c3ccco3)on2)cc1,80,101,nt,i,66
CCOC(=O)c1c(-c2ccccc2)csc1NC(=O)c1cccc(N2C(=O)CCC2=O)c1,85,nt,nt,i,i
Cc1ccc(N=Nc2c(N)nn(-c3ccccc3)c2N)cc1,i,i,33,i,nt
Cc1ccc(C(=O)Nc2nc3n(n2)C(c2ccccc2)CC(=O)N3)cc1 (stereo unspecified),i,nt,i,i,nt
COc1ccc(NC(=O)Nc2ccc3c(c2)CC(=O)N([C@@H](C)CO)C[C@H](C)[C@H](CN(C)S(=O)(=O)c2ccc(F)cc2)O3)cc1,nt,nt,nt,nt,i
CC(C)c1ccc(NC(=O)COc2ccccc2)cc1,i,i,i,i,79.3
O=C1/C(=C/c2cccs2)CCC/C1=C\c1cccs1,i,i,36,i,60
COc1ccc(N2C(=O)C(C)(C)C2c2c(O)ccc3ccccc23)cc1 (stereo unspecified),i,i,i,-73,i
Cc1ccc(N=C2C(=O)Nc3ccccc32)cc1C,51,i,i,i,i
Cc1c(Cl)ccc2c1NC(=O)C21NC(CCC(N)=O)[C@H]2C(=O)N(c3ccc(Cl)cc3)C(=O)[C@H]21 (stereo partly specified),56,i,i,i,i
Cc1nnc(SCc2nc3ccccc3s2)n1N,i,i,i,i,nt
Cc1cccnc1NC(=O)c1ccc2c(c1)OCCO2,i,i,i,i,nt
O=C(Cc1ccccc1F)Nc1ccc(SC(F)F)cc1,59,103,i,i,nt
CCc1ccc(OCc2ccc(C(=O)NCc3ccccn3)o2)cc1,i,i,nt,i,45.9
O=C(CC1CC1)N[C@H]1CC[C@@H](CCNS(=O)(=O)c2ccc(F)cc2)O[C@@H]1CO,nt,nt,nt,nt,i
CCOC(=O)C1C(=O)OC(C)(C)C1C(CC)C(=O)c1ccccc1 (stereo unspecified),nt,i,i,nt,nt
O=C(NCc1ccc(F)cc1)[C@H]1[C@H](CO)[C@H]2Cn3c(cccc3=O)[C@@H]1N2C(=O)Cc1ccccn1,nt,nt,nt,nt,i
CN1CCN(c2ccc(-c3ccc4ccccc4n3)cc2)CC1,i,i,i,-89.7,nt
C=CCNC(=S)NC(=O)c1oc2ccccc2c1C,i,i,i,i,i
Cc1cc(C)c2c(c1)/C(=N/NS(=O)(=O)c1ccccc1)CCC2,i,i,nt,i,i
CC(Sc1nnc2ccccn12)C(=O)N1CCc2ccccc2C1 (stereo unspecified),i,i,nt,i,nt
Cc1nn(C)cc1C(=O)/C=C/c1ccc([N+](=O)[O-])cc1,61,i,i,i,nt
CCOC(=O)c1c(-c2ccc(C)cc2)csc1NC(=O)c1cc2ccccc2oc1=O,i,i,i,i,49
CCOC(=O)C(CNc1ccc(OCc2ccccc2)cc1)NC(=O)c1ccccc1 (stereo unspecified),nt,nt,44,nt,nt

# Assay outcomes deposited in PubChem by Broad Institute.
